Source: PubChem BioAssay
Rows were chosen to be rich in hits. Some 1.6% of all compounds tested hit in one or more screens of this group.
PPC-1+TRAIL kill: kills PPC-1 cancer cells in the presence of TRAIL | PPC-1 cells + TRAIL, ATPLite viability luminescence | cell killing (% activity), % at 4 µM or 5 µM | 220,000 tested, 0.41% active;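 active means cell killing above 50% in the first pass at 4 µM, then a duplicate retest at 5 µM averaging 50% or more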;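 further: plate controls were cells with TRAIL plus DMSO for no effect and medium-only wells lacking cells for full effect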
STAT3 blocker: inhibitors of IL-6 induced STAT3 signaling; U3A cells, IL-6 STAT3-luciferase reporter, luminescence; host cell line lacks STAT1; inhibition, % at 5.5 µM; 190,000 tested, 0.89% active; AID 862;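 active means inhibition above the mean inhibition across all screened compounds plus 3 SD, cut at about 44% in these data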;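 further: 0% = DMSO only wells and 100% = 100 µM nifuroxazide control wells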
Platelet DG rel: modulates dense granule release in human platelets. AID 1663. inhibition, %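 (compounds screened at 7.5 µM in platelet-rich plasma)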. human platelet-rich plasma, SFLLRN dense granule ATP release, luminescence. 300,000 tested, 0.22% active;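 active means mean replicate score, as percent of positive control, at or above 50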
STAT1 inh: STAT1 signaling inhibition | NIH 3T3 STAT1-luciferase reporter, IFN-gamma, luminescence | inhibition, % at 5.5 µM | 200,000 tested, 0.35% active;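 active means inhibition above a set limit, the mean inhibition across all tested compounds plus 3 SD, cut at about 34% in these data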;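 further: 0% = IFN-gamma with DMSO and 100% = IFN-gamma with 300 µM nifuroxazide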
C8 TRAIL sens: sensitizes caspase-8 expressing cells to TRAIL | 360,000 tested, 1% active | inhibition (viability loss, TRAIL sensitization), % at 10 µM | NB7+C8 cells + TRAIL, ATPlite viability luminescence;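 active means compounds causing at least 50% loss of cell viability in the single-dose screen, relative to plate controls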
* = called active by the depositor; / = not tested or not shown.

SMILES | PPC-1+TRAIL kill | STAT3 blocker | Platelet DG rel | STAT1 inh | C8 TRAIL sens
Oc1ccc(/C=N/Nc2ncc(Br)cn2)c(O)c1 | 18 | 13 | 7 | -13 | 51*
CC1(C(=O)NS(=O)(=O)c2ccc(Br)cc2)CCN1C(=O)Cc1ccsc1 (centres undefined) | / | / | / | / | 1
CC(C)(C)c1ccc(C(=O)O/N=C(\N)c2ccccn2)cc1 | / | / | 29 | / | 98*
Nc1nc(Cl)nc(N(c2ccccc2)c2ccccc2)n1 | 4 | -1 | -12 | 12 | -5
Cc1cc2ccccc2nc1SCC(=O)N1c2ccccc2CC1C (centres undefined) | -6 | 3 | 67* | -1 | 0
O=c1c(C=NCc2cccnc2)c(C(F)(F)F)[nH]n1-c1nc2ccccc2s1 | / | 56* | 3 | 38* | 45
O=C1N[C@@H](Cc2cn(S(=O)(=O)c3c(F)c(F)c(F)c(F)c3F)c3ccccc23)C(=O)N[C@H]1Cc1ccccc1 | / | / | -3 | / | /
COc1ccc(C(=O)C[n+]2cc(-c3ccc(OC)cc3)n3c2CCCC3)cc1 | 17 | 5 | -3 | 14 | 21
CC(C)c1ccc(/C=C2\SC(=O)N(CC(=O)NC3C=CS(=O)(=O)C3)C2=O)cc1 (centres undefined) | / | / | 1 | / | 54*
O=C(Nc1nc2c(s1)CCCC2)c1ccc2ncsc2c1 | 12 | 18 | 11 | -86 | 50
O=C(O)c1cccc(NC(=O)c2ccc(Cl)c(S(=O)(=O)N3CCCCCC3)c2)c1 | 28 | 53* | -4 | 39* | 38
COc1ccc(N2C(=O)c3ccccc3NC(=O)C2C(=O)NCC(C)C)cc1 (centres undefined) | / | / | / | / | -13
Cc1ccc(C(=O)OCn2ncc(Cl)c(Cl)c2=O)cc1 | 25 | 37 | -6 | 7 | 94*
COc1ccc(S(=O)(=O)N(C)C[C@H]2Oc3c(NS(=O)(=O)c4cn(C)cn4)cccc3C(=O)N([C@H](C)CO)C[C@@H]2C)cc1 | / | / | / | / | -5
O=S(=O)(/C(=C\c1ccc(C(F)(F)F)cc1)c1nc2ccccc2[nH]1)c1ccccc1 | / | / | / | / | 85*
COc1cc(/C=C2/CC/C(=C/c3ccc(O)c(OC)c3)C2=O)ccc1O | 33 | / | 0 | / | 11
COc1cc(-c2nc(-c3ccc(NC(=O)c4ccc5c(c4)OCO5)cc3)no2)cc(OC)c1OC | 16 | 9 | 3 | -14 | 59*
COC(=O)CSc1cnc2ccccc2n1 | -12 | -13 | -4 | -9 | -11
CCCCN=C1NN=C(c2ccc3c(c2)OCCO3)CS1 | 30 | 32 | -6 | 21 | 63*
CN(C)CCC(=O)N1C/C(=C/c2ccccc2)C(=O)/C(=C\c2ccccc2)C1 | / | / | / | / | 95*
Oc1ccc(/C=N/Nc2nccnc2Cl)c(O)c1 | 36 | 10 | 135* | 7 | 3
COc1cccc(C(=O)Nc2cccc(-c3ccc(N4CCOCC4)nn3)c2)c1OC | / | / | 11 | / | 67*
COC(=O)C[C@H]1C=C[C@@H](C(C(=O)OC)C(=O)OC)CN1C(C)=O | / | / | / | / | -11
COc1ccc(-n2nnnc2S(=O)(=O)CC(=O)N2CCCCC2)cc1 | 20 | 29 | / | 36* | 15
COC(=O)c1c(NC(=O)c2nc3ccccc3s2)sc2c1CC(C)(C)NC2(C)C | 19 | / | 14 | -8 | 86*
SMILES | PPC-1+TRAIL kill | STAT3 blocker | Platelet DG rel | STAT1 inh | C8 TRAIL sens
Cc1ccc2c(=O)n3c(nc2c1)C(C)NC(=O)c1cccnc1-3 (centres undefined) | / | / | / | / | -7
CCN(CC)S(=O)(=O)c1cc(C(=O)OCC(=O)Nc2ccc(-c3nc4ccc(C)cc4s3)cc2)ccc1F | 28 | 38 | -6 | -50 | 74*
CC(C)c1ccc(NC2CCCN(C(=O)c3n[nH]c4c3CCC4)C2)cc1 (centres undefined) | / | / | -8 | / | 19
CCOC(=O)C1(C)CCCN1C(=O)c1ccc(C(F)(F)F)nc1C (centres undefined) | / | / | / | / | -5
Cc1ccc([N+](=O)[O-])cc1N=Nc1c(C)[nH]n(C(N)=S)c1=O | / | / | -1 | / | -19
CC(=O)c1c(C)[nH]c(C(=O)Nc2nc(-c3ccc(Cl)cc3)cs2)c1C | 22 | 2 | 21 | -1 | 13
CCOC(=O)[C@]12CCC=C1N(Cc1ccccc1)C(=O)[C@H](CC(=O)NCCCN1CCCC1=O)C2 | / | / | / | / | -13
Cc1ccc(-c2cc(C(=O)N/N=C/c3c(C)nn(-c4ccccc4)c3C)n[nH]2)s1 | 11 | -17 | -6 | -13 | -23
O=C(Nc1cccc(-n2cnnn2)c1)c1ccc(C(F)(F)F)cc1 | / | / | / | / | 49*
Cc1ccc(S(=O)(=O)N2CCC(=O)N([C@H](COC(=O)Nc3ccccc3)Cc3ccccc3)CC2)cc1 | / | / | / | / | 38
CC[C@]12c3[nH]c4ccc(OC)cc4c3CCN1C(=O)C(CC(=O)NCc1cccc(C(F)(F)F)c1)C[C@@H]2C(=O)N1CCN(C(=O)c2ccco2)CC1 (some centres undefined) | / | / | / | / | -15
CN1CCN(c2ccc(-c3cccc(NC(=O)COc4ccccc4)c3)nn2)CC1 | / | / | 15 | / | 64*
N/C(=N\OC(=O)/C=C/c1ccccc1Cl)c1cccnc1 | 5 | / | 9 | / | 26
CC(=O)n1cc(N(C(=O)CCl)c2ccccc2)c2ccccc21 | 18 | / | -12 | / | 95*
CCOc1ccc(S(=O)(=O)NCc2ccccn2)cc1 | 4 | 9 | 5 | 0 | -13
CC(C)CC(N)c1csc(NC(=O)c2cc(C(C)(C)C)nn2Cc2ccccc2)n1 (centres undefined) | / | / | / | / | 84*
O=C(NC(Nc1nc2ccc([N+](=O)[O-])cc2s1)(C(F)(F)F)C(F)(F)F)c1cccnc1 | 14 | 71* | -10 | 46* | 31
O=C(CNC(=O)c1ccc(Br)o1)Nc1ccc(F)c(S(=O)(=O)N2CCOCC2)c1 | / | / | / | / | -3
Cc1ccccc1S(=O)(=O)N1C[C@H]2[C@H]3C(=O)N(c4ccccc4)C(=O)[C@H]3CC(=O)[C@H]2[C@@H]1c1ccc(Cl)cc1 | / | / | / | / | 3
CC[C@H](CO)Oc1cc(NCc2cccc(N)c2)c2ncn(C(C)C)c2c1 | / | / | / | / | -2
CC(Sc1nnc(C2CC2)n1-c1ccccc1)C(=O)N1CCCC1 (centres undefined) | / | / | / | / | 3
Cc1ccccc1NC(=O)c1nc(S(C)(=O)=O)ncc1Cl | / | / | -7 | / | -1
Brc1ccc(-c2nnc3sc(CN4CCC5(CC4)OCCO5)cn23)cc1 | 7 | -10 | 4 | 5 | 66*
COc1ccc(CNS(=O)(=O)c2c(C(=O)N3CCCCCC3)c(C)n(C)c2C)cc1 | / | / | -32 | / | -7
O=C(O)c1cc(-c2c[nH]c3ccccc23)nc2cc3ccccc3cc12 | 22 | / | -1 | / | 52*
COc1ccc(C(=O)Nc2nc3ccccc3s2)c(OC)c1 | / | / | 83* | / | 92*
Cc1ccccc1-c1nc(CS(=O)(=O)CC(=O)N2CCc3ccccc32)c(C)o1 | / | 2 | 58* | -5 | -26
O=C(Nc1ccccc1C(=O)O)c1ccc(Cl)c(S(=O)(=O)N2CCOCC2)c1 | 33 | 19 | 5 | 51* | 26
COc1ccc(NC(=O)/C(C#N)=C/c2ccc(-c3ccc(Cl)c(C(=O)O)c3)o2)cc1 | / | / | 0 | / | 60*
CC1CCC(NC(=O)CN2C(=O)NC(C)(C)C2=O)CC1 (centres undefined) | / | / | 0 | / | -12
